In PubChem BioAssay AID1471 (National Center for Advancing Translational Sciences (NCATS), 2008):
Hit rate of the full screen: of about 230,000 compounds, about 310 (0.13%) were called active. Where a call stands in place of a potency, no number is given. Roughly 2% stayed inconclusive and do not appear here. This is one part of a sample in which actives are shown more often than they occur. Values without a mark were called inactive. Calls follow the shape of the dose curve; as a rule, active = well fitted activation curve with a large enough effect; inconclusive = small, poorly fitted or top-dose-only effect; inactive = no such curve, though single readings can be large or run the other way.

Test: qHTS Multiplex Assay to Identify Dual Action Probes in a Cell Model of Huntington: Cytoprotection (ATP); also: nearly all actives have a fitted effect of over 45% in size;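 as to cytoprotection (ATP increase): toxic huntingtin expression switched on by the ecdysone agonist tebufenozide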
Conditions: PC12 HTT-Q103 induced, ATP luminescence, 40 h; series mostly up to 56.4 µM
How it was run: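 Readout: ATPlite luminescence (ATP level). Model: stable PC12, inducible Htt exon1 Q103-GFP. Inducer: tebufenozide, 100 nM final. Compounds: dose series. No G418 in medium.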
Potency is read from the fitted curve at half-maximal effect.

Row | Structure (SMILES) | cytoprotection (ATP increase) | Potency
1 | Cc1csc(-c2nc3ccccc3n2C)n1 | -116% [at 1.9 µM] | –
2 | CSc1ncccc1C(=O)N1CCCC(CCC(=O)NCc2ccccc2F)C1 (stereo not drawn) | 4.93% [at 10 µM] | –
3 | COC(=O)C1=C(N)Oc2cc(C)[nH]c(=O)c2C1c1ccc(Cl)cc1 (stereo not drawn) | -1.17% [at 10 µM] | –
4 | C/C=C1\C2C=C(C)CC1(N)c1ccc(=O)[nH]c1C2 (stereo not drawn) | inactive | –
5 | COCCCNC(=O)Cn1cc(/C=C(\C#N)C(=O)N2CCN(c3ccccc3)CC2)c2ccccc21 | 1.65% [at 10 µM] | –
6 | CCN1C(=O)N[C@@H](c2ccccc2)C(C(=O)OC)=C1C | -11.9% [at 10 µM] | –
7 | NCCC(=O)c1ccccc1N | inactive | –
8 | COc1ccc(C2CC(=O)Oc3ccc(C(C)(C)C)cc32)cc1 (stereo not drawn) | inactive | –
9 | CCOC(=O)N1CCN(CC(=O)Nc2ccc(F)cc2)CC1 | -4.62% [at 10 µM] | –
10 | CC(=O)CC(c1ccccc1)C1C(=O)Oc2ccccc2C1=O (stereo not drawn) | inactive | –
11 | CCNc1nc(NC(C)C)nc(OCCOC(=O)c2ccccc2)n1 | -7.6% [at 10 µM] | –
12 | COC(=O)c1cc(C(=O)OCC(=O)Nc2cc(C)on2)cc([N+](=O)[O-])c1 | -6.88% [at 10 µM] | –
13 | CCOC(=O)C1CCCN(C(=O)c2cccc(S(=O)(=O)N3CCOCC3)c2)C1 (stereo not drawn) | 21.6% [at 10 µM] | –
14 | COC(=O)C1=C(C(=O)OC)[C@@H]2N(C)c3ccccc3[C@@]23C[C@@H](C(=O)OC)N(S(=O)(=O)c2ccc(Br)cc2)C3=N1 | 7.44% [at 10 µM] | –
15 | C[C@H]1Cc2c(COc3ccccc3)nc3c(c2CO1)CN(C(=O)Nc1cccc(C#N)c1)CC3 | -20.7% [at 10 µM] | –
16 | COC(=O)c1cc(NC(=O)CN2CCN(C(C)=O)CC2)cc(C(=O)OC)c1 | inactive | –
17 | S=C(NCCCc1cnc[nH]1)NCCCN(Cc1ccc(Cl)c(Cl)c1)c1ccc(Br)cn1 | inactive | –
18 | CCCCC/C=C\CC1OC1CCCCCCCC(=O)O (stereo not drawn) | inactive | –
19 | CCCCCCCC1=Cc2ccc(F)cc2C(C(C(=O)OC)C(=O)OC)N1C(=O)OC (stereo not drawn) | inactive | –
20 | NC(=O)C(=O)N/N=C/c1ccc([N+](=O)[O-])o1 | inactive | –
21 | NC(=O)c1sc(-c2ccsc2)cc1N | inactive | –

Row | Structure (SMILES) | cytoprotection (ATP increase) | Potency
22 | Nc1nc(CC(=O)CSc2ccc(Cl)cc2)nc(Nc2ccc(F)cc2)n1 | -29.1% [at 10 µM] | –
23 | C=CC(C1=CC(=O)C=CC1=O)c1ccc(O)cc1 (stereo not drawn) | inactive | –
24 | Clc1ccc(C(Cn2ccnc2)OCc2ccsc2Cl)c(Cl)c1 (stereo not drawn) | inactive | –
25 | C/C(CC(=O)NC(C)c1ccccc1)=N\NC(N)=S (stereo not drawn) | 8.79% [at 10 µM] | –
26 | COc1cccc([C@@H]2Oc3ccc(Br)cc3C(=O)[C@H]2OC(=O)NCc2ccc3c(c2)OCO3)c1 | inactive | –
27 | COc1ccc(N2CCN(CCNC(=O)c3nnc(Cc4c(F)cccc4Cl)o3)CC2)cc1 | 7.41% [at 0.074 µM] | –
28 | CC(=O)Oc1ccccc1C1=NN(C(C)=O)C(c2ccccc2)C1 (stereo not drawn) | inactive | –
29 | O=C(/C=C/c1cccc(F)c1)NC1CC1 | inactive | –
30 | CC1(OC(=O)c2ccc(Cl)nc2)C(=O)Cc2cc(-c3ccsc3)ncc2C1=O (stereo not drawn) | -9.48% [at 10 µM] | –
31 | COc1ccc(-c2c(C)cc3oc(=O)cc(-c4ccccc4)c3c2C)cc1F | inactive | –
32 | COc1ccccc1CN(C)c1nnnn1-c1ccccc1 | inactive | –
33 | O=C(N/N=C/c1cccc2cccnc12)[C@H]1C[C@@H]1c1ccccc1 | 23.6% [at 10 µM] | –
34 | C[C@H]1Cc2c(COc3ccccc3)nc3c(c2CO1)CN(C(=O)NCc1ccco1)CC3 | 9.12% [at 10 µM] | –
35 | CC(C)C1=CC2=CC[C@H]3[C@](C)(C(=O)O)CCC[C@]3(C)C2CC1 (stereo partly drawn) | inactive | –
36 | CC[C@@]12C=C(/C=C/c3ccccc3)[C@](CC)(C1)[C@H](c1ccccc1)CC2=O | inactive | –
37 | COc1cc(OC)c2c(c1)OC(=O)CC2c1cc(OC)c(OC)c(OC)c1 (stereo not drawn) | inactive | –
38 | O=c1c(O)c(Br)ccc2c(Br)c(O)c(O)c(O)c12 | inactive | –
39 | CCN1C(=O)N[C@@H](c2ccccc2)[C@H](C(C)=O)[C@H]1C | -16.1% [at 10 µM] | –
40 | Cc1cc(=O)oc(C)c1C(=O)NCCN(C)Cc1ccccc1 | inactive | –
41 | O=C(c1cc2ccccc2o1)N1CCN(Cc2ccccc2)CC1 | inactive | –
42 | COc1cccc(-c2cc(=O)c3cc(NC(=O)c4ccc(C)cc4)ccc3[nH]2)c1 | inactive | –

Row | Structure (SMILES) | cytoprotection (ATP increase) | Potency
43 | Cc1c(N=Nc2ccc(N(C)C)cc2)c(=O)n(-c2ccccc2)n1C | -1.47% [at 10 µM] | –
44 | COc1ccc(-c2noc(-c3ccc(C)cc3)n2)cc1 | inactive | –
45 | c1ccc(CSc2ncnc3c2sc2nc(N4CCOCC4)c4c(c23)CCCC4)cc1 | inactive | –
46 | COc1ccccc1N1CCN(C(=O)CN(Cc2ccc(Cl)cc2)S(C)(=O)=O)CC1 | inactive | –
47 | COC(=O)CC1c2ccccc2C(Cc2ccc(OC)cc2)=C(C)N1C(=O)OC (stereo not drawn) | -4.91% [at 10 µM] | –
48 | O=P(O)(O)C(O)c1ccc2ccccc2c1 (stereo not drawn) | inactive | –
49 | COc1ccc(-c2nc(-c3ccccc3)oc2Nc2ccc3ccccc3c2)cc1 | inactive | –
50 | COC(C)C(C(=O)OCC1=CCN2CC[C@H](O)[C@@H]12)C(C)C (stereo partly drawn) | inactive | –
51 | C/C(Nc1ccc2oc(=O)ccc2c1)=C1/C(=O)CC2[C@@H]1C2(C)C (stereo partly drawn) | inactive | –
52 | C#CCCOC(=O)N1C2=NC(C(=O)OC)=C(C(=O)OC)[C@@H]3N(C)c4ccc(OC)cc4[C@]23C[C@H]1C(=O)OC | -19.2% [at 10 µM] | –
53 | COC(=O)CSc1ccc2nnc(CCNS(=O)(=O)c3ccc(C)cc3)n2n1 | inactive | –
54 | CC(C)[C@@H]1NC(=O)[C@H](Cc2ccccc2)NC(=O)[C@@H](CC(=O)O)NC(=O)CNC(=O)[C@H](CCCNC(=N)N)NC1=O | inactive | –
55 | COCCN(C(=O)c1ccccc1F)c1c(N)n(Cc2ccccc2)c(=O)[nH]c1=O | inactive | –
56 | CCOC(=O)C1=C(C)c2ccccc2OC1C(=O)OCC (stereo not drawn) | inactive | –
57 | C[C@H]1Cc2c(-c3ccccc3)nc3c(c2CO1)CN(S(=O)(=O)c1ccc(Cl)c2nonc12)CC3 | -22.4% [at 10 µM] | –
58 | COCOc1cc(OC)ccc1C(=O)/C=C/c1ccc([N+](=O)[O-])cc1 | inactive | –
59 | C=CC1=C2C=C(C3CC3)N(C(CO)CO)C=C2C(=O)C(C)(OC(=O)c2ccco2)C1=O (stereo not drawn) | -26.7% [at 10 µM] | –
60 | COc1ccc(-c2[nH]nc(-c3ccccc3)c2-c2nc3ccccc3[nH]2)cc1 | inactive | –
61 | C[C@@H]1C(c2ccc(F)cc2)=NN(c2ccc(Br)cc2)[C@H]1C(=O)N1CCOC1=O | inactive | –
62 | CCCN(CCc1ccccc1)C1CCc2c(O)cccc2C1 (stereo not drawn) | inactive | –
63 | N#Cc1ccc(-c2nc3cc(C#N)c(C#N)cc3nc2-c2ccccc2)cc1C#N | – | 2.82 µM (active)

Row | Structure (SMILES) | cytoprotection (ATP increase) | Potency
64 | CCCCC/C=C\C/C=C\CCCCCCCCCC(=O)NCC(=O)O | inactive | –
65 | CCCCCCCCCCCCCCCCO | inactive | –
66 | COc1ccc(/C=C2\NC(=O)[C@@H]3Cc4ccccc4CN3C2=O)cc1 | inactive | –
67 | Cc1ccc(S(=O)(=O)N2CCC(=O)N([C@H](COCc3ccccc3)Cc3ccccc3)CC2)cc1 | inactive | –
68 | COc1cc(OC)cc(-c2nc3ccccc3c(=O)n2NC(=O)c2cccnc2Cl)c1 | -11.8% [at 10 µM] | –
69 | CC(C)(C)OC(=O)NCCCCC1=CC2=CC(=O)C(C)(OC(=O)c3cccs3)C(=O)C2=CO1 (stereo not drawn) | inactive | –
70 | COc1ccc(C(C)=O)cc1CN1C(=O)NC2(CCCCC2C)C1=O (stereo not drawn) | inactive | –
71 | Cc1ccc(-c2ncc(Cl)cc2-c2ccc(S(C)(=O)=O)cc2)cn1 | inactive | –
72 | COc1ccc(CC(N)C(=O)NC2C(O)[C@H](n3cnc4c(N(C)C)ncnc43)O[C@@H]2CO)cc1 (stereo partly drawn) | inactive | –
73 | O=C1OCCN1C(=O)[C@H]1[C@H](c2ccccc2)C(c2ccc(F)cc2)=NN1c1ccccc1 | inactive | –
74 | C=CCNC(=O)c1ccc2c3n(nc2c1)-c1ccc(C)cc1CO3 | -15% [at 10 µM] | –
75 | Cc1ccc(NC(=O)O[C@@H]2C(=O)c3cc(Br)ccc3O[C@H]2c2ccc3c(c2)OCO3)cc1Br | inactive | –
76 | CCOC(=O)CCNC(=O)N1CCCC(C(=O)c2ccccc2SC)C1 (stereo not drawn) | 2.06% [at 10 µM] | –
77 | O=C(O)CCC(=O)O | inactive | –
78 | Cc1ccccc1CSCCNC(=O)c1ccc(Cl)c(S(=O)(=O)N2CCOCC2)c1 | -0.687% [at 10 µM] | –
79 | C=C1c2cccc(OC)c2O[C@H](C(=O)OCC)[C@@H]1CCCCCC | inactive | –
80 | COc1ccc(-c2nc3c(c4c2C[C@H](c2ccccc2)OC4)CN(C(=O)c2ccco2)CC3)c(C)c1 | -10% [at 10 µM] | –
81 | O=C(Cn1cnc2c(nnn2Cc2ccc(F)cc2)c1=O)NCc1ccc2c(c1)OCO2 | 7.52% [at 10 µM] | –
82 | COc1ccc(N=Nc2ccc(O)c(P(=O)(c3ccccc3)c3ccccc3)c2)cc1 | 13.4% [at 10 µM] | –
83 | COc1ccc(-c2noc(-c3cccc(OC)c3OC)n2)cc1OC | inactive | –
